From PubChem BioAssay AID720519 (National Center for Advancing Translational Sciences (NCATS), 2013) come the findings set out here.

Inconclusive results are not listed. A call without a number means that no potency is given here. Activity calls are given as the source filed them. Calls come from the whole dose curve; as a rule, active = well fitted activation curve with a large enough effect; inconclusive = small, poorly fitted or top-dose-only effect; inactive = flat fitted curve, though single readings scatter.
Potency is the fitted concentration of half-maximal effect.

This test is described as follows: qHTS for Inhibitors of Cell Surface uPA Generation: Confirmatory Assay for Cherry-picked Compounds. The note with it: cell surface uPA activity generation, qHTS confirmation; series mostly up to 115 µM. Summed up: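 RAW 264.7 cells at 4000/well, incubated overnight, then treated with compounds. After 24 h at 37 C, viability was read by ATPlite luminescence. An increase in signal indicates blocked uPA-dependent LF entry.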
(Quantitative high-throughput screening tests each substance at several concentrations.)
Regarding `COc1ccccc1NC(=O)Cn1nnc(-c2ccccc2NC(=O)c2cc3ccccc3oc2=O)n1`, the Potency result was “inactive”.
Under `C=CS(=O)(=O)c1ccc(Oc2ccc(S(=O)(=O)C=C)cc2)cc1` stands 58.5 µM (active).
Under `Cc1oc2c(Cl)c(Cl)c(O)c(CN(C)C)c2c1C(=O)c1ccc(Cl)cc1` stands “inactive”; under `CCCC1=NN(C(=O)Cc2ccc(OC)cc2)C(O)(C(F)(F)F)C1` (stereo not drawn), “inactive”; under `Cc1cc(C)n2nc(CNS(=O)(=O)c3ccc(F)c(C)c3)nc2n1`, “inactive”.
As for `CCOc1ccc(-n2cnc3scc(-c4ccc(OC)c(OC)c4)c3c2=O)cc1`, the entry is “inactive”; as for `COc1ccc(Cc2nnc(NC(=O)Nc3ccc(F)cc3)s2)cc1`, “inactive”; as for `COc1ncnc(NS(=O)(=O)c2ccc(N)cc2)c1OC`, “inactive”.
For the compound `Cc1nc2nc(C)c(NS(=O)(=O)c3ccc(Cl)cc3)c(=O)n2[nH]1`, the Potency entry was “inactive”.
Turning to `Cc1ccc(Cl)cc1NC(=O)c1ccccc1OCC(=O)N1CCOCC1`, the Potency entry is “inactive”.
For `CCCCNc1c(-c2ccc(-c3cccc(Cl)c3)cc2)nc2ccccn12`, the Potency entry is “inactive”.
As for `O=C(O)CNS(=O)(=O)c1ccc2c(c1)Cc1cc(S(=O)(=O)NCC(=O)O)ccc1-2`, the entry is “inactive”; as for `COc1ccc(-c2csc(NC(C)c3nc4cc(C(=O)NCCCO)ccc4n3Cc3ccc(C)cc3)n2)cc1` (stereo not drawn), “inactive”; as for `O=C(NNC(=O)c1ncc(Cl)c(Cl)c1Cl)c1ccc(F)cc1`, “inactive”.
As for `Cc1cnc(CNC(=O)C2CCC(=O)N(CCc3cccc(F)c3)C2)[nH]1` (stereo not drawn), the entry is “inactive”.
Take `O=C(Nc1cccc(C2=NCCN2)c1)Nc1cccc(C2=NCCN2)c1`: the Potency entry is “inactive”.
As for `O=C(Cc1ccccc1)Nc1ccc(NC(=O)c2ccccc2)c(Cl)c1`, the Potency entry was “inactive”.
Under `COc1ccc(/C=C/C(=O)Nc2ccccc2Cl)cc1S(=O)(=O)N1CCOCC1` stands “inactive”; under `C[C@@H](CSc1ccccc1)CN1CC[C@H](O)CCC1=O`, “inactive”.
For `Cc1cccc(NC(=O)c2cc3c(=O)n4ccccc4nc3s2)c1`, the Potency entry is “inactive”.
`Cc1ccn(CCC(=O)N2CCc3ccccc32)n1`: the Potency entry was “inactive”.
Under `CCCCNC(=O)C1CCN(S(=O)(=O)c2c(C)noc2/C=C\c2ccc(OC)cc2)CC1` stands “inactive”.
On to `O=c1[nH]c2ccccc2cc1CN(CC1CCCO1)S(=O)(=O)c1ccccc1` (stereo not drawn), for which the Potency result was “inactive”.
For `O=C(CCS(=O)(=O)c1ccc2c(c1)NC(=O)CS2)NCc1cccs1`, the Potency entry was “inactive”.
Consider `CC(O)[C@H]1CNC(=O)C(=O)N1CCc1cccc(F)c1` (stereo partly drawn), for which the Potency result was “inactive”.
With `CC1CCCN(C(=O)c2ccc(-c3ccccc3Cl)o2)C1` (stereo not drawn), the Potency result was “inactive”.
Turning to `CCOc1ccc(C(=O)NCCO)cc1`, the Potency result is “inactive”.
Under `Cc1ccccc1S(=O)Cc1ccc(C(=O)N2CCN(C(=O)c3ccco3)CC2)o1` (stereo not drawn) stands “inactive”.
In the case of `CCOc1ccc(C(=O)NCC(=O)N2CCN(C/C=C/c3ccccc3)CC2)cc1OCC`, the Potency entry was “inactive”.
Under `COc1cc(CNCCc2ccccc2)cc(Br)c1OCC(=O)Nc1ccccc1C` stands “inactive”.
As for `CCC1(CC)NC(=O)N(CC(=O)OCC(=O)c2cc(C)c(C)cc2C)C1=O`, the entry is “inactive”.
Under `O=c1ccc(S(=O)(=O)N2CCCC2)c[nH]1` stands “inactive”.
Take `COC(=O)C(CCSC)NC(=O)Cn1ncc2c(=O)oc3ccccc3c21` (stereo not drawn): the Potency entry is “inactive”.
Under `Cn1nc(N2CCN(S(=O)(=O)c3ccccc3)CC2)c(=O)n(C)c1=O` stands “inactive”; under `CCOc1cc(C)c(S(=O)(=O)N2CCCCC2)cc1C`, “inactive”; under `COc1ccc(CNCCC2(C(C)C)CCOC(C)(C)C2)cc1` (stereo not drawn), “inactive”.
Turning to `COc1cc(SC)ccc1C(=O)OCc1nc2ccsc2c(=O)[nH]1`, the Potency result was “inactive”.
Take `Cc1nc(NC(=O)CSc2nnc(C3CC3)n2C)sc1C(=O)N(C)C`: the Potency result is “inactive”.
